The source made the active and inactive calls.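 The calls were made as follows, unless noted: active = inhibition at or above 50% at 10 µM; inactive = inhibition below 50%.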 Where a SMILES comes first, the peptide text is derived from it.
What was measured:
[1] = inhibitors of TNFa-induced NFkB p65 translocation, primary screen, imaging, HUVEC, MLSMR starter and 10KST1 sets (AID 438;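 active = inhibition above 20% together with a positive visual image hit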;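 also: compound added about 3h40 before a 20 min TNFalpha stimulation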;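 as to inhibition: signal is the nuclear over cytoplasmic p65 intensity ratio per well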); conditions: HUVEC TNFa-induced p65 nuclear translocation; cell count: measured here: nuclei count (cytotoxicity indicator), at 2.08 µM; inhibition: at 2 µM, stronger effect = higher value, 0% TNFa-plus-vehicle, 100% no-TNFa wells
[2] = reduction of polyQ htt aggregates in cells – imaging, exon1htt(103Q)mCFP cells, high-content imaging, primary screen (AID 483;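 active = visual image review flags a hit and inhibition of aggregation exceeds 20%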;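 also: compound exposure lasted 3 days before fixation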;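 as to nuclei count: percent of the per-plate median nuclei count of sample wells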); conditions: exon1htt(103Q)mCFP cell line, aggregate imaging, at 2 µM; inhibition of aggregation: stronger effect = higher value; nuclei count: measured here: cell count, toxicity
[3] = endothelial E-selectin expression blockers – imaging, HUVEC, immunofluorescence, MLSMR starter and 10KST1 sets, primary screen (AID 487;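 active = visually confirmed hit in the image check and inhibition above 20%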;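 as to inhibition: signal is fraction of cell area covered by stained E-selectin grains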;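 as to nuclei count: 100% = median nuclei count of all wells on the same plate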); conditions: HUVEC TNFalpha-induced E-selectin immunofluorescence imaging, at 2 µM; inhibition: stronger effect = higher value; nuclei count: measured here: cell number, toxicity
[4] = biological target: Voltage-gated potassium channel subunit beta-2 (Rattus norvegicus) (UniProt P62483); assay: inhibitors of rat Kvbeta2 reductase activity – biochemical, NADPH fluorescence, primary screen (AID 622;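 active = fluorescence slope higher than the sample average by over 3 SD, cut at about -0.22 in these data, passing the limit was not always enough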;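 also: slope of raw intensity against log time taken from 70 to 1610 s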); conditions: recombinant KvBeta, 4-cyanobenzaldehyde reduction, at 10 µM, stronger effect = higher value
Sequence of Voltage-gated potassium channel subunit beta-2 (Rattus norvegicus) (P62483 whole entry, looked up): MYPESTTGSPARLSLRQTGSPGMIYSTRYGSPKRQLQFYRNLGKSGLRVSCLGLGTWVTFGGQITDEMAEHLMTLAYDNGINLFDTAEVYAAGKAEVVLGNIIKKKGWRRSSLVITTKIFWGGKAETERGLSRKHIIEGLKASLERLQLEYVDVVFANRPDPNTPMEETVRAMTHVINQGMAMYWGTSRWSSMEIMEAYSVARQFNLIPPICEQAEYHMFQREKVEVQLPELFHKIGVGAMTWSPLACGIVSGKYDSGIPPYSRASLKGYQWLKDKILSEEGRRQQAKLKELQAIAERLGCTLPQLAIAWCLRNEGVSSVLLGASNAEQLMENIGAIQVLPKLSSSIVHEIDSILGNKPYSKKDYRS

[5] = biological target: Voltage-gated potassium channel subunit beta-2 (Rattus norvegicus) (UniProt P62483); assay: enhancers of rat Kvbeta2 NADPH turnover – biochemical, NADPH fluorescence, primary screen (AID 623;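 active = NADPH fluorescence slope more negative than the mean of all samples by about 3 SD, 99.7% confidence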;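 also: fluorescence intensity change per second fitted from 20 to 320 s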); conditions: Recombinant KvBeta, NADPH fluorescence decrease slope, 10 min; at 10 µM; stronger effect = lower value
[6] = biological target: Alpha-2C adrenergic receptor (Homo sapiens) (UniProt P18825); assay: compounds altering alpha2C-coupled GIRK flux – cell-based, HEK293 alpha2C/GIRK1/2, thallium flux, primary screen (AID 624;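 active = fluorescence slope after compound addition differing from the mean of all screened samples at 99.7% confidence, in either direction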;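 also: slope of fluorescence ratio to pre-addition baseline per second over 15 to 24 s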); conditions: thallium flux BTC fluorescence, at 10 µM, actives lie on both sides
Sequence of Alpha-2C adrenergic receptor (Homo sapiens) (P18825 whole entry, looked up): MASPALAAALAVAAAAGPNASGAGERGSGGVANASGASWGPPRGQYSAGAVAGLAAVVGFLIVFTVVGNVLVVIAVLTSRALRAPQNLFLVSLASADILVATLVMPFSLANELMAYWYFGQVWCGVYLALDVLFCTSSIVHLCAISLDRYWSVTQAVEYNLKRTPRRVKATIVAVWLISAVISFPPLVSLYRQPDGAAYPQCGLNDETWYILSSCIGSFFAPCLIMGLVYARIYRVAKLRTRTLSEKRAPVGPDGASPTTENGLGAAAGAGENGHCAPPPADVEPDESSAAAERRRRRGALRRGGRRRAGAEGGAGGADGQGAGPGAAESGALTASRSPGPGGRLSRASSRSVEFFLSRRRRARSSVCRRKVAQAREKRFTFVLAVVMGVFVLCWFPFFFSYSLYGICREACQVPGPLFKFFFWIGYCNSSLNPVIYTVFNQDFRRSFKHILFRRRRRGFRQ

[7] = blockers of RIG-like receptor reporter activation – cell-based, Sendai virus stimulus, luciferase, 10K MLSCN set, TLR/RLR signaling modifier project, primary screen (AID 602276); conditions: HEK293 RL24 IRF3 luciferase reporter, at 10 µM, stronger effect = higher value;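 also: firefly luciferase from ISG56 promoter only with Renilla not read in this screen; 0% = Sendai virus plus DMSO and 100% = medium plus DMSO without virus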
[8] = TLR3 IRF3 reporter activation blockers – cell-based, poly I:C stimulus, luciferase, 10K MLSCN set, primary screen (AID 602277;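 active = inhibition of the reporter signal at or above 50%; inactive = inhibition below 50%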); conditions: HEK293-TLR3 RL24 IRF3 luciferase reporter, at 10 µM, stronger effect = higher value

SMILES | cell count [1] | inhibition [1] | inhibition of aggregation [2] | nuclei count [2] [%] | inhibition [3] | nuclei count [3] [%] | fluorescence slope [4] | NADPH fluorescence slope [5] | slope [6] | inhibition [7] | inhibition [8]
Cc1nn(-c2ccccc2)c(C)c1/C=N/O | 739 | -3.9% (inactive) | -3.1% (inactive) | 93.7 | 25% (inactive) | 94.2 | -0.446 (inactive) | 2.9e-05 (inactive) | 0.00603 (inactive) | -8.9% (inactive) | -14.8% (inactive)
Cc1ccc(O)c(C(CC(=O)N2CCCC2)c2ccccc2)c1 (stereo not drawn) | 478 | 1.6% (inactive) | 4.1% (inactive) | 103 | -33% (inactive) | 114 | -0.35 (inactive) | -4.7e-05 (inactive) | 0.00552 (inactive) | 3.98% (inactive) | 16.5% (inactive)
O=C(Nc1ccccn1)N1CCOCC1 | 319 | 9.3% (inactive) | 10.6% (inactive) | 95.2 | -70.8% (inactive) | 114 | -0.303 (inactive) | -5e-05 (inactive) | 0.00596 (inactive) | 1.79% (inactive) | 0.112% (inactive)
CCOC(=O)C(NC(C)=O)(NS(=O)(=O)c1ccccc1)C(F)(F)F (stereo not drawn) | 537 | -2.4% (inactive) | 18.4% (inactive) | 88.5 | 39.5% (inactive) | 90.8 | -0.616 (inactive) | 5.2e-06 (inactive) | 0.00712 (inactive) | 10.5% (inactive) | 14.2% (inactive)
CCOC(=O)c1ccc(N2C(=O)CC(NC3CCN(C(=O)c4ccc(F)cc4)CC3)C2=O)cc1 (stereo not drawn) | 699 | 8.6% (inactive) | 7.9% (inactive) | 102 | -30.3% (inactive) | 98.3 | -0.416 (inactive) | 2.4e-05 (inactive) | 0.00425 (inactive) | -1.5% (inactive) | -3.21% (inactive)
Cc1ccc(-n2cnnn2)c2cccnc12 | 658 | -9.3% (inactive) | -7% (inactive) | 104 | -17% (inactive) | 102 | -0.402 (inactive) | -1.4e-05 (inactive) | 0.00333 (inactive) | 5.45% (inactive) | 27.7% (inactive)
CCOc1ccccc1C(=O)N1CCN(c2cccc(Cl)c2)CC1 | 460 | 24.4% (active) | -20.9% (inactive) | 4 | -294% (inactive) | 104 | -0.614 (inactive) | -5.4e-05 (inactive) | 0.00344 (inactive) | 9.54% (inactive) | 87.8% (active)
CC(=O)NC(C(=O)NCC(N)=O)C(C)C (stereo not drawn) (HELM PEPTIDE1{[ac].[CC(C)C(N[*:1])C(=O)[*:2]].G.[am]}$$$$V2.0) | 517 | -15.2% (inactive) | -13.6% (inactive) | 89.2 | 9.9% (inactive) | 109 | -0.59 (inactive) | -3.6e-05 (inactive) | 0.00838 (inactive) | -3.54% (inactive) | -10.4% (inactive)
CCCNS(=O)(=O)c1ccc(OCC(=O)NCc2ccc3c(c2)OCO3)cc1 | 434 | 1.7% (inactive) | -1.9% (inactive) | 108 | -93.9% (inactive) | 106 | -0.368 (inactive) | -6.9e-05 (inactive) | 0.00408 (inactive) | 12.8% (inactive) | 17.9% (inactive)
Cc1cc(C)c(OCC(=O)Nc2ccc3c(c2)OCO3)cc1C | 327 | -0.7% (inactive) | 7.3% (inactive) | 101 | 9.8% (inactive) | 103 | -0.437 (inactive) | 4.6e-05 (inactive) | 0.00669 (inactive) | -6.64% (inactive) | -49.1% (inactive)
CC(C)C(c1nnnn1C1CCCC1)N1CCCc2ccccc21 (stereo not drawn) | 706 | -6.9% (inactive) | 5.4% (inactive) | 95.4 | -47.1% (inactive) | 107 | -0.423 (inactive) | -7.3e-05 (inactive) | 0.00444 (inactive) | -17.8% (inactive) | -6.74% (inactive)
CC1CCN(c2oc(-c3ccccc3F)nc2C#N)CC1 | 578 | 5% (inactive) | -3.3% (inactive) | 122 | -32.2% (inactive) | 114 | -0.411 (inactive) | 7.4e-06 (inactive) | 0.00601 (inactive) | -30.7% (inactive) | -73.4% (inactive)
CCSc1nc2c(c(=O)[nH]1)C(c1cccnc1)C(C(=O)OC(C)C)=C(C)N2 (stereo not drawn) | 500 | 3.8% (inactive) | 19.4% (inactive) | 93.1 | -57.7% (inactive) | 103 | -0.475 (inactive) | -1.6e-05 (inactive) | 0.00631 (inactive) | 1.95% (inactive) | 25.7% (inactive)
CCCC(=O)N(c1ccc2oc(=O)sc2c1)S(=O)(=O)c1ccccc1 | 318 | 3.5% (inactive) | -12.8% (inactive) | 104 | -45.1% (inactive) | 80 | -0.61 (inactive) | -2.4e-05 (inactive) | 0.00625 (inactive) | 14.8% (inactive) | 17.5% (inactive)
CCOc1cc2[nH]c(=O)n(CCCCC(=O)NCc3ccco3)c(=O)c2cc1OCC | 394 | -17.9% (inactive) | -0.5% (inactive) | 117 | -41.6% (inactive) | 110 | -0.508 (inactive) | -6e-05 (inactive) | 0.00662 (inactive) | 9.08% (inactive) | 35.9% (inactive)
COC(=O)CN(c1ccc(C)c(Cl)c1)S(C)(=O)=O | 322 | 4% (inactive) | -11.9% (inactive) | 117 | 13.8% (inactive) | 110 | -0.506 (inactive) | -4.6e-05 (inactive) | 0.00698 (inactive) | 13.7% (inactive) | 19.8% (inactive)
CC(C)(C)NC(=O)CSc1nnc(-c2ccccn2)n1-c1ccccc1 | 588 | -10.6% (inactive) | -12.9% (inactive) | 86.7 | -36.6% (inactive) | 122 | -0.587 (inactive) | -2e-05 (inactive) | 0.00702 (inactive) | -7.01% (inactive) | 26.8% (inactive)
Cc1cccc(CN2CCC(CNC(=O)C3CCCN(S(=O)(=O)c4cnc[nH]4)C3)CC2)c1 (stereo not drawn) | 706 | -12.2% (inactive) | 10.2% (inactive) | 106 | -61.1% (inactive) | 125 | -0.518 (inactive) | -3.2e-05 (inactive) | 0.0058 (inactive) | 18.8% (inactive) | 27.2% (inactive)
COC(=O)c1c(NC(=O)CSc2nnc(-c3cccnc3)n2Cc2ccco2)sc(C)c1C | 505 | -5.5% (inactive) | 24% (inactive) | 101 | 29.5% (inactive) | 104 | -0.579 (inactive) | -2.7e-05 (inactive) | 0.00567 (inactive) | 4.42% (inactive) | 16.1% (inactive)
Cc1ccc(CSC2=NCCN2C(=O)C2CC2)cc1 | 221 | -0.8% (inactive) | 7.2% (inactive) | 100 | -26.8% (inactive) | 107 | -0.604 (inactive) | -2e-05 (inactive) | 0.00584 (inactive) | 11% (inactive) | 11.8% (inactive)
Cc1ccc(S(=O)(=O)Cc2ccc(C(=O)N3CCN(Cc4ccccc4)CC3)o2)cc1 | 760 | -9.8% (inactive) | -10.9% (inactive) | 101 | -76.2% (inactive) | 118 | -0.569 (inactive) | -1.3e-05 (inactive) | 0.00635 (inactive) | 10.7% (inactive) | 37.2% (inactive)
CCN(C(=O)c1cn(C)c(=O)c2cc(OC)c(OC)cc12)c1ccccc1C | 175 | 0.3% (inactive) | 12.8% (inactive) | 94.1 | -21.1% (inactive) | 114 | -0.59 (inactive) | -2.6e-05 (inactive) | 0.00574 (inactive) | 0.738% (inactive) | 16.5% (inactive)
O=C(c1ccncc1)N1CCN(C(=O)c2cccs2)CC1 | 454 | -3.3% (inactive) | 1.6% (inactive) | 110 | 0.5% (inactive) | 106 | -0.459 (inactive) | -3e-05 (inactive) | 0.00631 (inactive) | 12.1% (inactive) | 14.2% (inactive)
Cc1csc2nc(CNC(=O)c3ccco3)cn12 | 518 | -8.8% (inactive) | -5.9% (inactive) | 90.4 | -27.7% (inactive) | 71 | -0.511 (inactive) | -5.4e-05 (inactive) | 0.00553 (inactive) | -23.7% (inactive) | -70.6% (inactive)
CCOc1ncccc1C(=O)Nc1ccc(Cl)cc1 | 861 | -15% (inactive) | -9.2% (inactive) | 121 | -36.9% (inactive) | 105 | -0.44 (inactive) | -3.2e-06 (inactive) | 0.0068 (inactive) | 10.1% (inactive) | 35.6% (inactive)
CS(=O)(=O)N1CCC(C(=O)NCCC2=CCCCC2)CC1 | 427 | 4.2% (inactive) | 8% (inactive) | 100 | -89.9% (inactive) | 106 | -0.382 (inactive) | -2.9e-05 (inactive) | 0.00662 (inactive) | 12.6% (inactive) | 8.24% (inactive)
CN(CCc1ccccn1)C(=O)CCNC(=O)Cn1cnc2ccccc2c1=O | 202 | -7.4% (inactive) | -4.7% (inactive) | 99.5 | -6.6% (inactive) | 110 | -0.611 (inactive) | 1.1e-05 (inactive) | 0.00589 (inactive) | 13.8% (inactive) | 14.4% (inactive)
COc1ccc2c(c1)cc(C(=O)O)n2C | 773 | 4.2% (inactive) | -20.2% (inactive) | 77.6 | -10.3% (inactive) | 128 | -0.393 (inactive) | -6.4e-05 (inactive) | 0.00479 (inactive) | 11.6% (inactive) | 23.7% (inactive)
